Measurements published in the supplement of paper PMC8253809.

How the values were obtained:
Assay in all cases: growth inhibition (% activity, log2 RLU normalised to DMSO / staurosporine); higher = more growth inhibition
Details in all cases: 33 µM
[1] = tested on: DIPGX29 (H3.3 K27M diffuse intrinsic pontine glioma line)
Summary of the method: (§1)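 The growth-inhibition value comes from CellTiter-Glo luminescence, log2-transformed, normalised per plate to % activity between solvent and positive control wells, and taken as the median over replicates. Treatment of pHGG cell lines and H9-derived neural stem cells with approved drugs was at a single final concentration of about 33 μM, in triplicate, for 7 days at 37 °C, 5% CO2.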

[2] = tested on: DIPGX37 (H3.3 K27M diffuse intrinsic pontine glioma line)
Summary of the method: as §1

[3] = tested on: DIPGX7 (H3.3 K27M diffuse intrinsic pontine glioma line)
Summary of the method: as §1

[4] = tested on: DIPGX9 (diffuse intrinsic pontine glioma line)
Summary of the method: as §1

[5] = tested on: HGGX39 (paediatric high-grade glioma line)
Summary of the method: as §1

[6] = tested on: HGGX6 (H3.3 G34R paediatric high-grade glioma line)
Summary of the method: as §1

[7] = tested on: HNSC
Summary of the method: as §1

[8] = tested on: SUDIPGIV (diffuse intrinsic pontine glioma line)
Summary of the method: as §1

[9] = tested on: SUDIPGVI (diffuse intrinsic pontine glioma line)
Summary of the method: as §1

[10] = tested on: SUDIPGXIII (diffuse intrinsic pontine glioma line)
Summary of the method: as §1

SMILES | growth inhibition [1] [%] | growth inhibition [2] [%] | growth inhibition [3] [%] | growth inhibition [4] [%] | growth inhibition [5] [%] | growth inhibition [6] [%] | growth inhibition [7] [%] | growth inhibition [8] [%] | growth inhibition [9] [%] | growth inhibition [10] [%]
CCOc1nc2cccc(C(=O)OCc3oc(=O)oc3C)c2n1Cc1ccc(-c2ccccc2-c2noc(=O)[nH]2)cc1 | 0.179 | -1.86 | 1.02 | 0.141 | 0.998 | -2.04 | 16.6 | -1.36 | -4.87 | -1.75
COc1cccc(N(C)C(=S)Oc2ccc3c(c2)CCCC3)n1 | 2.16 | 1.79 | 1.25 | 2.82 | 2.33 | 1.82 | 1.51 | 0.755 | 2.8 | 1.12
Oc1ccc(OCc2ccccc2)cc1 | 2.78 | -1.94 | 5.44 | 2.61 | 1.21 | 1.02 | 10.9 | -2.99 | -1.42 | -1.26
Nc1nc(Cl)nc2c1ncn2[C@@H]1O[C@H](CO)[C@@H](O)[C@@H]1F | 14.6 | 9.43 | 17.6 | 43.6 | 20 | 12.5 | 64.4 | 45 | 2.3 | 14.3
CC(C)NCC(O)c1ccc(NS(C)(=O)=O)cc1 (stereo not given) | -1.59 | 1.48 | 1.46 | 0.414 | 0.329 | -2.93 | 9.65 | 3.05 | 2.59 | -1.17
COc1ccc2cccc(CCNC(C)=O)c2c1 | -3.08 | -0.948 | -1.76 | -2.3 | -1.63 | -4.45 | -2.84 | -2.11 | -2.45 | -0.361
CCC(=O)NCC[C@@H]1CCc2ccc3c(c21)CCO3 | -0.665 | -0.134 | 1.26 | 0.325 | 1.29 | -0.174 | 3.01 | 0.00903 | 1.36 | 0.726
C/C(O)=C(\C#N)C(=O)Nc1ccc(C(F)(F)F)cc1 | 3.56 | 5.04 | 3.25 | 5.83 | 5.87 | 5.21 | 2.85 | 9.89 | 4.21 | -15.3
NC(=O)N1c2ccccc2CC(=O)c2ccccc21 | -3.02 | -1.81 | -2.16 | -3.17 | -2.13 | -4.21 | -3.92 | -3.93 | -1.28 | -0.579
COc1cc(/C=C/C(=O)N2CCN(CC(=O)N3CCCC3)CC2)cc(OC)c1OC | -0.327 | 0.826 | -0.108 | -0.784 | 0.66 | -2.67 | 17.5 | 0.556 | -3.03 | -1.16
CNC1CCCN(c2c(F)cc3c(=O)c(C(=O)O)cn(C4CC4)c3c2OC)C1 (stereo not given) | -0.899 | 0.515 | -0.411 | 1.06 | 0.742 | 1.27 | -1.65 | -0.11 | -0.677 | 0.279
CCOC(=O)[C@H](CCc1ccccc1)N[C@H]1CS[C@H](c2cccs2)CN(CC(=O)O)C1=O | -2.15 | 0.457 | 0.303 | -0.286 | 0.0238 | 0.0397 | 1.94 | -0.624 | -2.82 | 0.0387
C[C@@](Cc1ccc(O)c(O)c1)(NN)C(=O)O | -0.229 | 0.519 | -0.935 | 2.31 | -0.733 | 0.427 | -1.19 | 0.65 | 2.9 | 1.25
CCN(CC)CCOCCOC(=O)C(CC)(CC)c1ccccc1 | 7.78 | 4.64 | 14.3 | 2.65 | 9.22 | 10.7 | 6.61 | 2.41 | 4.8 | -0.0734
CCc1cc(C(N)=S)ccn1 | -2.89 | -1.22 | -0.907 | -2.73 | -1.46 | -1.03 | -5.37 | -0.99 | -3.57 | -0.39
Cn1nnc2c(C(N)=O)ncn2c1=O | -1.97 | 0.303 | -1.33 | -1.07 | -1.58 | -0.426 | 9.79 | -4.09 | 0.031 | -1.62
CN1C(CCl)Nc2cc(Cl)c(S(N)(=O)=O)cc2S1(=O)=O (stereo not given) | 1.82 | 1.82 | 1.38 | 0.87 | 2.55 | 3.08 | 1.19 | 0.139 | 1.21 | -13.7
Cc1cc(C#N)cc(C)c1Oc1nc(Nc2ccc(C#N)cc2)nc(N)c1Br | 3.55 | -3.38 | 9.93 | -0.625 | 6.72 | 6.05 | 35.3 | 1.55 | 15.5 | 27.6
c1cc(CN2CCCNCCNCCCNCC2)ccc1CN1CCCNCCNCCCNCC1 | 1.86 | 3.43 | 1.65 | 2.55 | 4.18 | 5.37 | 11.8 | 12.5 | 5.04 | 3.18
